M1 ag – M1 muscarinic receptor agonists, primary screen, CHO-M1 cells, Fluo-4 calcium, agonist mode; Fluo-4 calcium fluorescence; stronger effect = higher value; 64,000 tested, 3% active; AID 626, 2007; B-score at 10 µM; Muscarinic acetylcholine receptor M1;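 active = fluorescence rise, raw or as B-score row- and column-corrected plate score, outside the 99.7% band of its plate's samples, either direction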
Abs 340nm – compound light absorbance at 340 nm, profiling panel, artefact control, biochemical, MLSMR library, data from PS, PMK, MK assays; compound absorbance at 340 nm, fold over control; fold change at 10 µM; 65,000 tested, under 10 active;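 active = at 10 µM dose, initial 340 nm absorbance at least 2 fold that of control wells; inactive = change under 2 fold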;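 note: initial absorbance extrapolated from kinetic A340 decline of NADH oxidation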
Autofluor 339 – intrinsic fluorescence of library compounds, ex339/em460 – biochemical, MLSMR library, data from DPM-DC assay, artefact control, profiling panel; compound autofluorescence, ex339/em460 nm, NADH buffer; stronger effect = higher value; 1 = no-compound wells, NADH background; fluorescence fold increase at 10 µM; 65,000 tested, 5.5% active;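 active = at 10 µM, mean starting fluorescence two-fold or more over control wells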;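 note: signal is the first read of a kinetic run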
WNV NS2B-NS3 inh – inhibitors of WNV NS2B-NS3 protease, primary screen, biochemical, fluorogenic substrate. z-score (no concentration beside the values). 65,000 tested, 0.18% active. Genome polyprotein (West Nile virus), P06935. fluorogenic substrate Ex360/Em465; stronger effect = lower value. AID 577, 2007; in the data active = z-score below about -3
Target sequence (P06935 1371-1501 limits assumed): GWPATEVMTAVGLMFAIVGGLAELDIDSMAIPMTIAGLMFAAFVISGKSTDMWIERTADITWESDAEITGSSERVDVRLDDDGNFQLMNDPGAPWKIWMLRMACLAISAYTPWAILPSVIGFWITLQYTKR
Target sequence (P06935 1502-1679 limits assumed): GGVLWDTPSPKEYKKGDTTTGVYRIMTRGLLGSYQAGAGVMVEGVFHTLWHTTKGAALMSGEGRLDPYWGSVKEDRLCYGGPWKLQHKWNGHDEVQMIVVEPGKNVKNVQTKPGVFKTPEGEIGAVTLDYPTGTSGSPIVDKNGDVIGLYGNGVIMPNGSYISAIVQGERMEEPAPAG
BAP1 inh – inhibitors of BAP1 deubiquitinase, primary screen, biochemical, Ub-AMC fluorescence, kinetic. Ubiquitin carboxyl-terminal hydrolase BAP1 (Homo sapiens), Q92560. recombinant BAP1, Ub-AMC hydrolysis fluorescence kinetic; stronger effect = lower value. 72,000 tested, 0.48% active. calls only at 20 µM;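 active = activity remaining at or below 50% of control, provided the compound also passes the data quality filters; inactive = the rest, including low values that fail the filters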;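 note: 100% = DMSO wells rate and 0% = substrate alone blank rate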
M1 antagonist – antagonists of rat M1 muscarinic receptor; Muscarinic acetylcholine receptor M1 (Rattus norvegicus), P08482; CHO-M1 cells, Fluo-4 calcium, ACh EC80 antagonist mode; stronger effect = lower value; B-score at 10 µM; 64,000 tested, 3.4% active; AID 628, 2007;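 active = calcium fluorescence response, raw or row-and-column corrected B-score, differing from the plate sample mean either way at a set confidence level, mostly lower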
M1 antag conf – rat M1 muscarinic receptor antagonists, confirmation, CHO cells, Fluo-4 calcium, duplicate; shares compounds with M1 antagonist; ACh EC80 antagonism; stronger effect = lower value; calcium response (max-min fluorescence) at 10 µM; 1,700 tested, 43% active; AID 677, 2007;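 active = calcium response below the same-plate mean of wells given acetylcholine alone at its 80%-effect dose, minus 3 SD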;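 note: raw fluorescence intensity difference in arbitrary instrument units and not normalized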
mGluR4 antag – human mGluR4 response to M1 antagonist hits, M1 allosteric modulator project, cell-based, antagonist mode, secondary assay 1; shares compounds with M1 antagonist; CHO-mGluR4 calcium flux, Fluo-4 fluorescence, glutamate EC80; stronger effect = lower value; fluorescence response (max-min) at 10 µM; 1,700 tested, 0.9% active; AID 678, 2007;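 active = fluorescence response below the plate's average for near-maximal glutamate wells, less 3 SD of those wells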;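 note: raw unnormalized fluorescence span taken in the window right after glutamate addition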
* = called active by the depositor; i = inactive; nt = not tested or not shown. Hits are enriched below; roughly 9.7% of the tested compounds scored in any of these assays.

SMILES | M1 ag | Abs 340nm | Autofluor 339 | WNV NS2B-NS3 inh | BAP1 inh | M1 antagonist | M1 antag conf | mGluR4 antag
O=C(COn1nnc2ccccc21)NCC1CCCCC1 | 0.074 | 1 | 1 | 0.73 | i | -3* | 614 | 245
COc1cccc(C(=O)Nc2c3c(nn2-c2ccc(C)cc2)CSC3)c1OC | nt | nt | nt | nt | i | nt | nt | nt
CCOC(=O)c1ccc(Nc2ncc([N+](=O)[O-])cc2[N+](=O)[O-])cc1 | nt | nt | nt | nt | i | nt | nt | nt
Cc1ccc(NC(=O)N2CCCN(Cc3ccc(F)cc3)C2)cc1C | -0.32 | 0.98 | 1.1 | 1.7 | i | -5.1* | 592 | 283
COc1ccc(NC(=O)c2cccc([N+](=O)[O-])c2C)c(OC)c1 | nt | nt | nt | nt | i | nt | nt | nt
CN1C(=O)C2ON(c3ccccc3)C(c3cccs3)C2C1=O (stereo not given) | -0.021 | 0.98 | 1 | -0.02 | i | -2.7* | 575 | 224
COc1ccc(S(=O)(=O)N2CN(Cc3ccco3)c3nc4ccccc4nc32)cc1 | -0.12 | 1 | 1.1 | -0.92 | nt | 0.027 | nt | nt
OC(CN1CCN(c2ccc(Cl)cc2)CC1)Cn1c2ccccc2c2ccccc21 (stereo not given) | nt | nt | nt | nt | i | nt | nt | nt
Cc1ccc2[nH]c3c(N4CCCCCC4)ncnc3c2c1 | 6.3 | 1.1 | 1.3 | -0.04 | i | -2.7* | 387* | 178*
O=S(=O)(Nc1ccc2c(c1)OCCO2)c1cccc2nsnc12 | 1.1 | 1 | 1.1 | -0.91 | i | -2.7* | 362* | 225
O=C1CC(N(CCc2ccccc2)C(=O)c2cccc(F)c2)C(=O)N1c1ccc(Cl)cc1 (stereo not given) | nt | nt | nt | nt | i | nt | nt | nt
CCOCCCn1c(=N)c(C(N)=S)cc2c(=O)n3cccc(C)c3nc21 | -0.74 | 1.2 | 1.9 | 1.1 | i | -4.1* | 516 | 248
C=CCSc1nc2c(c(=O)[nH]1)C(C)(C1CCCCC1)Cc1ccccc1-2 (stereo not given) | nt | nt | nt | nt | i | nt | nt | nt
CC(OCC(O)CN(C)CCOc1ccccc1)c1ccc(Cl)cc1 (stereo not given) | 0.21 | 1 | 1.1 | 1.7 | i | -2* | 511* | 203
CS(=O)(=O)N(CC(=O)N1CCCC1)c1cccc(Cl)c1 | nt | 1 | 1.1 | -0.58 | i | nt | nt | nt
COc1ccc(S(=O)(=O)N2CCC(O)(c3ccc(Cl)cc3)CC2)cc1 | 0.18 | 0.98 | 1 | -0.18 | i | -3.8* | 379* | 243
CC1CCCN(c2nc3ccsc3c(=O)s2)C1 (stereo not given) | 0.092 | 1.1 | 1.1 | 0.23 | i | -7.2* | 273* | 201
CCOC(=O)C1CCCN(C(=O)c2sc3nc(-c4ccc(F)cc4)cn3c2C)C1 (stereo not given) | 2.3 | 1 | 1.1 | -0.85 | i | -1.7 | nt | nt
CCOC(=O)c1oc2ccc(CNCCO)c(Cl)c2c1C | -0.76 | 1 | 1.1 | -0.26 | i | -1.9* | 519* | 212
CCOc1ccc(-c2nc(=S)[nH][nH]2)cc1 | 1.5 | 1 | 1.1 | -0.18 | i | -5.2* | 638 | 242
COCCCn1c(SCC(=O)N(C)C)nnc1-c1ccccc1 | 0.096 | 0.99 | 0.98 | -0.53 | i | 0.25 | nt | nt
CSc1nc(SCC(N)=O)c2c3c(sc2n1)CN(C)CC3 | -0.85 | 1.1 | 1.7 | -1.4 | nt | -5.1* | 361* | 253
CCN(CC)Cc1cc2ccccc2c2c1COC2 | -0.16 | 0.99 | 1.1 | -0.79 | i | -2.3* | 473* | 207
Cc1cc(/C=C(/C#N)c2cccc(F)c2)c(C)n1-c1cccnc1 | -0.3 | 1.1 | 1.2 | -0.99 | i | -5* | 555 | 186
COc1ccc(Br)cc1CN1CCCC(C(=O)N2CCCCCC2)C1 (stereo not given) | -1.6 | 1 | 1.1 | 1.8 | i | -3.1* | 313* | 191
SMILES | M1 ag | Abs 340nm | Autofluor 339 | WNV NS2B-NS3 inh | BAP1 inh | M1 antagonist | M1 antag conf | mGluR4 antag
CCCN(CCC)CCCNC(=O)c1cc2cc3ccc(OC)cc3nc2o1 | 0.18 | 1.1 | 5.1* | 3.6 | nt | -7* | 437* | 255
CSc1nc2sc3c(c2c(=O)n1CCc1ccccc1)CCCC3 | nt | nt | nt | nt | i | nt | nt | nt
CCn1c(SCc2nc3ccccc3s2)nnc1-c1cccs1 | 2.2 | 1 | 1.1 | -0.22 | i | -0.098 | nt | nt
Cc1ccc(C(=O)N2CCN(c3ccc(Cl)cc3)CC2)cc1 | -1.2 | 1 | 1.1 | -0.38 | i | 0.57 | nt | nt
Cc1ccnc(NC(=O)CCC(=O)N(CC(=O)NC(C)(C)C)C2CCCC2)c1 | -0.014 | 0.98 | 1 | 0.29 | i | 0.025 | nt | nt
CCSc1nc(N)c(C#N)c(-c2ccccc2Cl)c1C#N | 1.2 | 1 | 1.2 | 0.93 | nt | 0.63 | nt | nt
O=C(OCCN1CCCC1)C1(c2ccccc2)CCCC1 | 0.26 | 1 | 1.1 | -0.03 | i | -15* | 28* | 166
CCN(CC)CCCNC(=O)C1c2ccccc2Oc2ccccc21 | 0.05 | 1.1 | 1.1 | -1.1 | i | -6.8* | 192* | 255
N#C/C(C(=O)c1ccccc1)=C1/CCCCCN1 | 0.57 | 1.1 | 1.1 | -0.47 | i | -2.4* | 525 | 259
CCCCCCNC(=O)C1CC(=O)N(c2ccc(C)c(Cl)c2)C1 (stereo not given) | nt | nt | nt | nt | i | nt | nt | nt
O=C(Nc1ccc(S(=O)(=O)Nc2ccc(Cl)cc2)cc1)C1CCCO1 (stereo not given) | -0.15 | 0.98 | 1 | 0.08 | i | -1.1* | 575 | 297
CCOC(=O)c1c(NC(=O)CCC(=O)O)sc2c1CCC2 | nt | nt | nt | nt | i | nt | nt | nt

Screens as filed in PubChem BioAssay.
